As a reminder, the viability is a read-out of living cells in per cent, often relative to untreated cells.

This is an account of results in PubChem BioAssay (NCATS).

The nature of assay [1]: Quantitative High-Throughput drug screen in 47 multiple myeloma cell lines against the NCATS MIPE library collection: MM1S_ATCC cell viability assay (AID 1918980). Note: nearly all actives have a fitted effect of over 45% in size. A digest of the protocol: (§1)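 ATP-based CellTiter-Glo luminescence after 48 h drug exposure (37 °C, 5% CO2) of 500 myeloma cells per well. DMSO-only wells set 100% viability, media-only wells 0%; MIPE 4.0 library added by pin tool.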

Assay [2] is described as follows: Quantitative High-Throughput drug screen in 47 multiple myeloma cell lines against the NCATS MIPE library collection: MM1R_ATCC cell viability assay (AID 1918981). Note: nearly all actives have a fitted effect of over 35% in size. A digest of the protocol:
as §1

Assay [3] in a line: Quantitative High-Throughput drug screen in 47 multiple myeloma cell lines against the NCATS MIPE library collection: LP1_DSMZ cell viability assay (AID 1918982). Note: nearly all actives have a fitted effect of over 35% in size. A digest of the protocol:
as §1

The nature of assay [4]: Quantitative High-Throughput drug screen in 47 multiple myeloma cell lines against the NCATS MIPE library collection: KMS28PE_JCRB cell viability assay (AID 1918983). Note: nearly all actives have a fitted effect of over 35% in size. A digest of the protocol:
as §1

Assay [5] in a line: Quantitative High-Throughput drug screen in 47 multiple myeloma cell lines against the NCATS MIPE library collection: L363_DSMZ cell viability assay (AID 1918984). Note: nearly all actives have a fitted effect of over 40% in size. A digest of the protocol: as §1
The nature of assay [6]: Quantitative High-Throughput drug screen in 47 multiple myeloma cell lines against the NCATS MIPE library collection: OCIMY7_PLB cell viability assay (AID 1918987). Note: nearly all actives have a fitted effect of over 65% in size. The note with it: OCI-MY7 myeloma viability, CellTiter-Glo ATP, 48 h; viability (% of DMSO): at 45.8 µM (top of the series). A digest of the protocol: as §1
On the technique in general: Cellular ATP, detected with luciferase, serves as a proxy for viable cell number.

The nature of assay [7]: Quantitative High-Throughput drug screen in 47 multiple myeloma cell lines against the NCATS MIPE library collection: KMS34_JCRB cell viability assay (AID 1918985). Note: nearly all actives have a fitted effect of over 40% in size. A digest of the protocol:
as §1

The nature of assay [8]: Quantitative High-Throughput drug screen in 47 multiple myeloma cell lines against the NCATS MIPE library collection: OCIMY5_PLB cell viability assay (AID 1918988). Note: nearly all actives have a fitted effect of over 65% in size. Summed up: as §1
A short description of assay [9]: Quantitative High-Throughput drug screen in 47 multiple myeloma cell lines against the NCATS MIPE library collection: OPM1_PLB cell viability assay (AID 1918989). Note: nearly all actives have a fitted effect of over 40% in size. A digest of the protocol:
as §1

The nature of assay [10]: Quantitative High-Throughput drug screen in 47 multiple myeloma cell lines against the NCATS MIPE library collection: SKMM1_PLB cell viability assay (AID 1919863). Note: nearly all actives have a fitted effect of over 35% in size. As to conditions: SKMM1 myeloma viability, CellTiter-Glo ATP, 48 h; viability: active compounds read low. A digest of the protocol: as §1

SMILES strings stand for the structures. Results filed as inconclusive are left out. Values without a mark were called inactive. Activity calls are given as the source filed them. Calls come from the whole dose curve; as a rule, active = well fitted cell-killing curve with a large enough effect; inconclusive = small, poorly fitted or top-dose-only effect, or effect the other way; inactive = no such curve, though single readings can be large or run the other way.
Potency is the fitted concentration of half-maximal effect.

Regarding `CCC[C@H]1C[C@H](C(=O)N[C@@H]([C@@H]2O[C@@H](SC)[C@@H](O)[C@@H](O)[C@@H]2O)[C@H](C)Cl)N(C)C1`, the Potency result in assay [1], in assay [2], in [3], in [4], in assay [5] and in assay [6] was “inactive” throughout.

In the case of `N#CNC(=NCCCCCCOc1ccc(Cl)cc1)Nc1ccncc1`, the Potency is 5.9 nM (active) in assay [1]; 9.3 nM (active) in assay [2]; 18.7 nM (active) in assay [3]; 132 nM (active) in assay [4]; 662 nM (active) in [5]; 14.8 nM (active) in assay [7]. For the same compound, the results for the Potency in assay [8], in assay [9] and in assay [10] were 7.4 nM (active), 3 nM (active) and 16.6 nM (active), respectively.

Regarding `COc1cc(C=CC(=O)CC(=O)C=Cc2ccc(O)c(OC)c2)ccc1O`, the Potency is 27000 nM (active) in [1]; 7620 nM (active) in [2]; 30300 nM (active) in assay [3]; 17100 nM (active) in assay [4]; 3030 nM (active) in assay [5]; 2150 nM (active) in assay [6]. The Potency in assay [8] is 12100 nM (active); in assay [9], 3820 nM (active); in assay [10], 15200 nM (active).

Turning to `CN1C(C(=O)Nc2ccccn2)=C(O)c2sc(Cl)cc2S1(=O)=O`, the Potency in assay [1] was 5260 nM (active); in assay [2], 18700 nM (active); in assay [3] it was 4690 nM (active); in assay [4] it was 4690 nM (active); in [7] it was 2960 nM (active); in [8], 2960 nM (active). For the same compound, in assay [9], the Potency is 4180 nM (active).

Take `C=CC(=O)Nc1ccc2ncnc(Nc3ccc(OCc4cccc(F)c4)c(Cl)c3)c2c1`: the Potency in assay [1] is 1660 nM (active); in [2], 8330 nM (active); in assay [3], 5900 nM (active); in assay [4], 2640 nM (active); in assay [5] it was 29.6 nM (active); in assay [7], 332 nM (active). For the same compound, the Potency in assay [8] is 52.6 nM (active); in assay [9], 209 nM (active); in assay [10], 6620 nM (active).

For the compound `CN[C@H]1[C@@H](O)[C@@H]2O[C@@H]3O[C@H](C)CC(=O)[C@]3(O)O[C@@H]2[C@@H](NC)[C@H]1O`, the Potency was 209 nM (active) in assay [1]; 1180 nM (active) in [2]; 5900 nM (active) in [3]; 10500 nM (active) in [4]; 743 nM (active) in [5]; 8330 nM (active) in assay [6]. Moreover, the Potency in assay [8] is 1180 nM (active); in [9], 8330 nM (active); in [10], 10500 nM (active).

In the case of `OCc1ccccc1O[C@@H]1O[C@H](CO)[C@H](O)[C@H](O)[C@H]1O`, the Potency in assay [1] was 20900 nM (active); in assay [6], 26400 nM (active). The Potency result in assay [2], in assay [3], in [4] and in [5] was “inactive” in each case. Also, in [10], the viability was 130%.

In the case of `C=C1C[C@@]2(O)O[C@@]3(C[C@H]2C(C)C)[C@H](C)CC[C@H]13`, in [1], the Potency is 1480 nM (active). For the same compound, the Potency entry in assay [2], in assay [3], in assay [4], in assay [7], in assay [8] and in assay [9] was “inactive” throughout. In [10], the viability was 114%.

As to `COc1cccc2c1C(=O)c1c(O)c3c(c(O)c1C2=O)C[C@@](O)(C(C)=O)C[C@H]3O[C@H]1C[C@H](N)[C@H](O)[C@H](C)O1`, the Potency in assay [1] was 46.9 nM (active); in assay [2] it was 26.4 nM (active); in assay [3] it was 209 nM (active); in [4], 83.3 nM (active); in assay [5] it was 118 nM (active); in assay [6], 418 nM (active). Besides, the Potency is 46.9 nM (active) in assay [8], 105 nM (active) in assay [9] and 166 nM (active) in assay [10].

As to `CON=C(C(=O)N[C@@H]1C(=O)N2C(C(=O)O)=C(Cn3ccc(=N)n3CCO)CS[C@H]12)c1csc(N)n1`, the Potency result in assay [1], in assay [2], in assay [3], in assay [4], in [5] and in assay [7] was “inactive” throughout. Besides, the Potency result in assay [8] was “inactive”. For the same compound, the viability in assay [10] was 112%.

As for `CC(=O)OC[C@@H]1O[C@@H](n2ccc(=O)[nH]c2=O)[C@H](OC(C)=O)[C@H]1OC(C)=O`, the Potency result in assay [1], in [2], in assay [3], in assay [4], in [7] and in assay [8] was “inactive” in each case. Further, in assay [9], the Potency result was “inactive”.

In the case of `COc1cc(C)c(C=CC(C)=CC=CC(C)=CC(=O)O)c(C)c1C`, the Potency result in [1], in [2], in assay [3], in assay [4], in assay [5] and in assay [7] was “inactive” each time. Moreover, the viability in assay [10] was 132%.

As for `CCOC(=O)N1CCN([N+]([O-])=NOc2ccc([N+](=O)[O-])cc2[N+](=O)[O-])CC1`, the Potency in assay [1] is 1870 nM (active); in [2], 1180 nM (active); in assay [3], 2640 nM (active); in assay [4], 1320 nM (active); in assay [7], 935 nM (active); in assay [6], 526 nM (active). For the same compound, the results for the Potency in [8], in assay [9] and in assay [10] were 1320 nM (active), 1180 nM (active) and 6620 nM (active), respectively.

As to `Cc1cnn(C)c1C(=O)Nc1cc(Nc2ccc3c(C=Cc4ccccn4)n[nH]c3c2)ccc1F`, the Potency in [1] is 20900 nM (active); in [2], 26400 nM (active); in assay [3], 20900 nM (active); in assay [4], 29600 nM (active); in assay [5], 4690 nM (active); in assay [9] it was 4690 nM (active). For the same compound, the Potency in assay [10] is 20900 nM (active).

For `CN[C@@H]1C[C@H]2O[C@@](C)([C@H]1OC)n1c3ccccc3c3c4c(c5c6ccccc6n2c5c31)C(=O)N[C@H]4O`, the Potency is 332 nM (active) in [1]; 372 nM (active) in [2]; 1050 nM (active) in assay [3]; 833 nM (active) in assay [4]; 372 nM (active) in assay [7]; 23.5 nM (active) in [6]. Further, the Potency in assay [8] was 264 nM (active); in [9], 93.5 nM (active); in [10] it was 5900 nM (active).

For the compound `CC(=O)N[C@H]1[C@@H]([C@H](O)[C@H](O)CO)OC(C(=O)O)=C[C@@H]1N=C(N)N`, the Potency result in assay [1], in assay [2], in assay [3], in assay [4], in assay [5] and in [7] was “inactive” throughout. Further, the Potency entry in assay [9] was “inactive”.
